Experiment [1] in a line: NCI Yeast Anticancer Drug Screen. Data for the rad50 strain (AID 155).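 Note: 0% = growth of vehicle-only cultures of the same strain.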 As to conditions: S. cerevisiae rad50 strain growth inhibition, hits give high values. The essentials:
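Inhibition values express reduced yeast growth in compound-treated cultures relative to vehicle-treated controls.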

A short description of experiment [2]: NCI Yeast Anticancer Drug Screen. Data for the mec2-1 strain (AID 157). The settings on record: S. cerevisiae mec2-1 strain, hits give high values. The essentials:
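Test agents were screened against the mec2-1 yeast strain, with defined DNA repair or cell cycle alteration. Growth was scored as inhibition against vehicle-only controls.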

Experiment [3] in a line: NCI Yeast Anticancer Drug Screen. Data for the sgs1 mgt1 strain (AID 161).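 Note: 0% = growth of cultures given vehicle only.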 The settings on record: S. cerevisiae sgs1 mgt1 strain, hits give high values. The essentials: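 Inhibition of yeast growth, normalised to vehicle-treated controls, is reported for a strain bearing genetic alterations in DNA damage repair.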
The nature of experiment [4]: NCI Yeast Anticancer Drug Screen. Data for the cln2 rad14 strain (AID 165).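 Note: 0% = growth equal to vehicle treated cultures.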 As to conditions: S. cerevisiae cln2 rad14 strain, hits give high values. The essentials: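 Growth of compound-exposed yeast (cln2 rad14 genotype) measured and expressed as inhibition relative to vehicle.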
Experiment [5] is described as follows: NCI Yeast Anticancer Drug Screen. Data for the bub3 strain (AID 167). As to conditions: S. cerevisiae bub3 mutant strain, hits give high values. The gist of the method:
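Steps: expose the mutant yeast strain to compound; grow alongside vehicle-treated cultures; measure growth; express inhibition against the vehicle cultures.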

Experiment [6] is described as follows: NCI Yeast Anticancer Drug Screen. Data for the mlh1 rad18 strain (AID 175). As to conditions: S. cerevisiae mlh1 rad18 strain growth inhibition, hits give high values. The essentials: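 In this whole-cell yeast screen, a strain with altered DNA damage repair is challenged with compound, and its growth is measured against matched vehicle-treated controls.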
Where [7] appears, read: at 5.0 µM (retest, dose inferred, filed as 0.5).
Where [8] appears, read: at 50.0 µM (retest, dose inferred, filed as 5.0).

This is part of a sample that, as a whole, favours compounds with a hit. Of some 79,000 tested, about 15% had one in any assay. A number with no mark means an inactive call. Calls of active or inactive are those of the source. Cut-off read from the data, not from the text of the source: active = growth inhibition above about 70%; inactive = the rest.

Turning to `OCC(O)C(O)C(O)C(/C=N/Nc1ccccc1)=N\Nc1ccccc1` (stereo not given), the growth inhibition in experiment [1] (setting [7]) was 4%; in experiment [1] (setting [8]), -3%; in experiment [1] (at 50.0 µM) it was 51.4%; in experiment [2] (setting [7]), -1%; in experiment [2] (setting [8]) it was -1%; in experiment [2] (at 50.0 µM) it was 4.95%. Moreover, the growth inhibition in experiment [3] (setting [7]) was 20%; in experiment [3] (setting [8]), 16%; in experiment [3] (at 50.0 µM), 70.7% (active); in experiment [4] (setting [7]), -41%; in experiment [4] (setting [8]), 4%; in experiment [4] (at 50.0 µM), -0.65%. For the same compound, the growth inhibition in experiment [5] (setting [7]) is 1%; in experiment [5] (setting [8]), -89%; in experiment [5] (at 50.0 µM), 4.3%; in experiment [6] (setting [7]) it was 16%; in experiment [6] (setting [8]) it was 4%; in experiment [6] (at 50.0 µM), 30.4%.
Take `CN(C)C(N)=NC#N`: the growth inhibition was 25% in experiment [1] (setting [7]); 47% in experiment [1] (setting [8]); 73.2% (active) in experiment [1] (at 50.0 µM); 22% in experiment [2] (setting [7]); 86% (active) in experiment [2] (setting [8]); 75.7% (active) in experiment [2] (at 50.0 µM). Besides, the growth inhibition in experiment [3] (setting [7]) was 27%; in experiment [3] (setting [8]) it was 96% (active); in experiment [3] (at 50.0 µM), 51.2%; in experiment [4] (setting [7]), 20%; in experiment [4] (setting [8]) it was 54%; in experiment [4] (at 50.0 µM), 9.65%. Further, the growth inhibition in experiment [5] (setting [7]) is 29%; in experiment [5] (setting [8]), 95% (active); in experiment [5] (at 50.0 µM) it was 65.2%; in experiment [6] (setting [7]), 33%; in experiment [6] (setting [8]) it was 71% (active); in experiment [6] (at 50.0 µM), 67%.
As to `O=c1c2cc(Br)ccc2ncn1COCc1ccccc1`, the growth inhibition in experiment [1] (setting [7]) is 21%; in experiment [1] (setting [8]), 20%; in experiment [1] (at 50.0 µM) it was 7.3%; in experiment [2] (setting [7]), 11%; in experiment [2] (setting [8]), 11%; in experiment [2] (at 50.0 µM), -4.1%. Also, the growth inhibition in experiment [3] (setting [7]) is 21%; in experiment [3] (setting [8]), 19%; in experiment [3] (at 50.0 µM) it was 87.2% (active); in experiment [4] (setting [7]), 24%; in experiment [4] (setting [8]), -12%; in experiment [4] (at 50.0 µM), 54%. The growth inhibition in experiment [5] (setting [7]) is 15%; in experiment [5] (setting [8]), -21%; in experiment [5] (at 50.0 µM) it was 83.5% (active); in experiment [6] (setting [7]) it was 27%; in experiment [6] (setting [8]), 24%; in experiment [6] (at 50.0 µM) it was 43.3%.
On to `COc1cccc2c1C(=O)c1c(O)c3c(c(O)c1C2=O)C[C@@](O)(C(=O)CO)C[C@@H]3OC1CC(N(C)C)C(O)C(C)O1` (stereo not given in full), for which the growth inhibition in experiment [1] (setting [7]) was 94% (active); in experiment [1] (setting [8]) it was 95% (active); in experiment [1] (at 50.0 µM), 90.1% (active); in experiment [2] (setting [7]), 96% (active); in experiment [2] (setting [8]), 97% (active); in experiment [2] (at 50.0 µM), 91.8% (active). Also, the growth inhibition in experiment [3] (setting [7]) was 97% (active); in experiment [3] (setting [8]), 97% (active); in experiment [3] (at 50.0 µM), 91.2% (active); in experiment [4] (setting [7]), 96% (active); in experiment [4] (setting [8]) it was 95% (active); in experiment [4] (at 50.0 µM), 88.8% (active). Moreover, the growth inhibition is 95% (active) in experiment [5] (setting [7]); 97% (active) in experiment [5] (setting [8]); 89.3% (active) in experiment [5] (at 50.0 µM); 94% (active) in experiment [6] (setting [7]); 94% (active) in experiment [6] (setting [8]); 90.7% (active) in experiment [6] (at 50.0 µM).
As to `Cc1c(Cl)c(S(N)(=O)=O)cc2c1NC=NS2(=O)=O`, the growth inhibition in experiment [1] (setting [7]) was 10%; in experiment [1] (setting [8]), -10%; in experiment [1] (at 50.0 µM), 7.45%; in experiment [2] (setting [7]), -1%; in experiment [2] (setting [8]), 2%; in experiment [2] (at 50.0 µM), -22.8%. Further, the growth inhibition in experiment [3] (setting [7]) is -2%; in experiment [3] (setting [8]), -14%; in experiment [3] (at 50.0 µM), -26.1%; in experiment [4] (setting [7]) it was 7%; in experiment [4] (setting [8]), 9%; in experiment [4] (at 50.0 µM) it was 22.4%. The growth inhibition was -13% in experiment [5] (setting [7]); -3% in experiment [5] (setting [8]); -20.4% in experiment [5] (at 50.0 µM); -3% in experiment [6] (setting [7]); 10% in experiment [6] (setting [8]); -16.6% in experiment [6] (at 50.0 µM).
Regarding `Cc1ccc(O)c(C(c2cc(C)ccc2O)c2ccccc2Cl)c1`, the growth inhibition is 96% (active) in experiment [1] (setting [7]); 99% (active) in experiment [1] (setting [8]); 98.2% (active) in experiment [1] (at 50.0 µM); 95% (active) in experiment [2] (setting [7]); 99% (active) in experiment [2] (setting [8]); 99.5% (active) in experiment [2] (at 50.0 µM). The growth inhibition in experiment [3] (setting [7]) is 91% (active); in experiment [3] (setting [8]), 99% (active); in experiment [3] (at 50.0 µM) it was 99.2% (active); in experiment [4] (setting [7]) it was 98% (active); in experiment [4] (setting [8]) it was 99% (active); in experiment [4] (at 50.0 µM), 98.6% (active). Besides, the growth inhibition is 85% (active) in experiment [5] (setting [7]); 99% (active) in experiment [5] (setting [8]); 98.5% (active) in experiment [5] (at 50.0 µM); 97% (active) in experiment [6] (setting [7]); 95% (active) in experiment [6] (setting [8]); 99% (active) in experiment [6] (at 50.0 µM).
In the case of `CC(CN(C)C)C(=O)c1cn(C)c2ccccc12` (stereo not given), the growth inhibition in experiment [1] (setting [7]) is 1%; in experiment [1] (setting [8]), 3%; in experiment [1] (at 50.0 µM), 9%; in experiment [2] (setting [7]), 5%; in experiment [2] (setting [8]), 2%; in experiment [2] (at 50.0 µM) it was 16.8%. In addition, the growth inhibition in experiment [3] (setting [7]) is -2%; in experiment [3] (setting [8]) it was 3%; in experiment [3] (at 50.0 µM), 30.3%; in experiment [4] (setting [7]) it was 3%; in experiment [4] (setting [8]) it was 4%; in experiment [4] (at 50.0 µM) it was 12.6%. For the same compound, the growth inhibition in experiment [5] (setting [7]) is -2%; in experiment [5] (setting [8]), -4%; in experiment [5] (at 50.0 µM), -9.05%; in experiment [6] (setting [7]), -2%; in experiment [6] (setting [8]) it was 1%; in experiment [6] (at 50.0 µM), 70.2% (active).
As for `CCS(=O)(=O)c1ccc(NC(=O)OC2CCCCCCC2)cc1`, the growth inhibition in experiment [1] (setting [7]) is 5%; in experiment [1] (setting [8]), 89% (active); in experiment [1] (at 50.0 µM) it was 95.8% (active); in experiment [2] (setting [7]), 16%; in experiment [2] (setting [8]) it was 86% (active); in experiment [2] (at 50.0 µM) it was 80.6% (active). Moreover, the growth inhibition in experiment [3] (setting [7]) was 11%; in experiment [3] (setting [8]), 74% (active); in experiment [3] (at 50.0 µM), 65.5%; in experiment [4] (setting [7]), -50%; in experiment [4] (setting [8]) it was 88% (active); in experiment [4] (at 50.0 µM), 88.8% (active). The growth inhibition was 6% in experiment [5] (setting [7]); -30% in experiment [5] (setting [8]); 95.2% (active) in experiment [5] (at 50.0 µM); 6% in experiment [6] (setting [7]); 90% (active) in experiment [6] (setting [8]); 91.6% (active) in experiment [6] (at 50.0 µM).
With `CCOC(=O)c1c(N)sc2c1CCCCC2`, the growth inhibition is -160% in experiment [1] (setting [7]); -118% in experiment [1] (setting [8]); 47% in experiment [1] (at 50.0 µM); -51% in experiment [2] (setting [7]); -25% in experiment [2] (setting [8]); 45.4% in experiment [2] (at 50.0 µM). Further, the growth inhibition in experiment [3] (setting [7]) is -63%; in experiment [3] (setting [8]) it was 1%; in experiment [3] (at 50.0 µM) it was 52%; in experiment [4] (setting [7]), -53%; in experiment [4] (setting [8]) it was -52%; in experiment [4] (at 50.0 µM), 27.6%. Moreover, the growth inhibition in experiment [5] (setting [7]) is -71%; in experiment [5] (setting [8]), -42%; in experiment [5] (at 50.0 µM), 50.4%; in experiment [6] (setting [7]) it was -142%; in experiment [6] (setting [8]), -88%; in experiment [6] (at 50.0 µM), 61.1%.
For the compound `O=C(O)CSC(=S)N1CCCC1`, the growth inhibition in experiment [1] (setting [7]) was -4%; in experiment [1] (setting [8]) it was 5%; in experiment [1] (at 50.0 µM), 46%; in experiment [2] (setting [7]) it was 2%; in experiment [2] (setting [8]), 3%; in experiment [2] (at 50.0 µM), -5.3%. Further, the growth inhibition in experiment [3] (setting [7]) was -4%; in experiment [3] (setting [8]), 4%; in experiment [3] (at 50.0 µM), -14.5%; in experiment [4] (setting [7]), 2%; in experiment [4] (setting [8]), 2%; in experiment [4] (at 50.0 µM) it was -40.7%. The growth inhibition is 2% in experiment [5] (setting [7]); -3% in experiment [5] (setting [8]); -5.6% in experiment [5] (at 50.0 µM); -4% in experiment [6] (setting [7]); 8% in experiment [6] (setting [8]); -15.8% in experiment [6] (at 50.0 µM).

These data come from PubChem BioAssay (NCI).
